# Measured values as given in PubChem BioAssay AID687014 (The Scripps Research Institute Molecular Screening Center, 2013).
# Where “and” joins values, the source holds several entries; their conditions need not be identical. Identical values can stand only once. The campaign covered roughly 370,000 compounds. About 6,800 (1.8%) were called active.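 Rule for the calls: active = activation above a cutoff set at the mean of all screened compounds plus 3 SD (cut at about 10% in these data); inactive = the rest.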 The list comes from a sample in which actives are over-represented; it also holds similar structures and randomly drawn compounds.
# Test system: Nuclear hormone receptor DAF-12 (Heterodera glycines), GAL4 fusion
# Experiment: H. glycines DAF-12 receptor agonists, primary screen, cell-based, luminescence, HEK293, GAL4 fusion, UAS-luciferase (AID 687014);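 note: 0% = DMSO wells and 100% = sodium butyrate wells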
# Conditions: HEK293 GAL4-hgDAF12 UAS-luciferase reporter, agonist luminescence; at 6.8 µM; active compounds read high; normalized to butyrate control
row,SMILES,activation
1,CCn1c2ccccc2c2cc(NC(=O)CSc3nnc(-c4ccccc4)n3-c3ccc(C)cc3)ccc21,1.54% (inactive)
2,c1ccc(-c2cc(-c3ccccc3)[nH]n2)cc1,12.2% (active)
3,Cc1nc(N2CCCCC2)sc1C=O,1.15% (inactive)
4,Cc1ccc(S(=O)(=O)NCCC(=O)Nc2cccc(S(N)(=O)=O)c2)cc1C,1.82% (inactive)
5,CC1CCN(c2ccc(-c3ccc(NC(=O)c4ccco4)cc3)nn2)CC1,7.1% (inactive)
6,CN[C@H]1C[C@H]2c3cc(N4CCOCC4)ccc3CCN2C[C@H]1[C@H](C)O,-0.47% (inactive)
7,O=C(COC(=O)c1cccc(Cl)c1)NC(=O)NCc1ccccc1,0.55% (inactive)
8,CSCCC(NC(=O)c1ccco1)C(=O)NCCc1ccc(F)cc1 (centres undefined),0.46% (inactive)
9,NS(=O)(=O)c1ccc2nc(NC(=O)C3=COCCO3)sc2c1,12.8% (active)
10,COC(=O)c1cccc(Cn2ccc3ccc(-c4ccc5ccn(C(=O)c6ccccc6C)c5c4)cc32)c1,0.42% (inactive)
11,COC(=O)[C@]1(Cc2ccccc2)NC=C(C(=O)c2ccccc2)[C@@H]1c1cccc(OC)c1,1.41% (inactive)
12,COc1ccc(-c2cc(C3CCN(c4ncccc4[N+](=O)[O-])CC3)[nH]n2)cc1,-1.82% (inactive)
13,O=C(COC(=O)c1cc(=O)[nH]c2ccccc12)NCc1cccc(Cl)c1,0.1% (inactive)
14,CC(C)(C)c1ccc(CSc2nnc(-c3cccs3)o2)cc1,5.74% (inactive)
15,COc1ccc(N(CC(=O)NC(C)(C)C)C(=O)c2ccco2)cc1,0.5% (inactive)
16,O=C(N/N=C/c1ccsc1)c1cc(O)cc(O)c1,2.1% (inactive)
17,CC(C)C(=O)Nc1cccc(C(=O)Nc2ccc3c(c2)OCO3)c1,14.9% (active)
18,CN(CCO)c1cccc2c1S(=O)(=O)N(Cc1cn(Cc3ccc(C(F)(F)F)cc3)nn1)Cc1ccccc1O2,4.36% (inactive)
19,COC(=O)c1cc(S(=O)(=O)N2CCN(c3ccccc3C)CC2)cn1C,-4.6% (inactive)
20,O=C(N[C@H](C(=O)N1CCC[C@H]1C(=O)NCCc1ccccc1Cl)c1ccccc1)c1ccccc1,-3.35% (inactive)
21,O=C(COC(=O)c1ccco1)Nc1ccc(Cl)cn1,0.37% (inactive)
22,COc1ccc(OC)c(CNC(=O)CCc2nc(-c3cccs3)no2)c1,-2.24% (inactive)
23,CNC(=O)/C(=C\C=C\c1ccccc1)NC(=O)c1ccc([N+](=O)[O-])cc1,1.17% (inactive)

row,SMILES,activation
1,CC(=NCC1CCCO1)c1c(O)[nH]c(=O)[nH]c1=O (centres undefined),-2.34% (inactive)
2,CCOC(=O)c1cn[nH]c1NC(=S)Nc1ccccc1,15.5% (active)
3,COC(=O)C[C@@H]1CC[C@@H]2[C@@H](COc3ccc(NC(=O)Nc4ccc(F)c(F)c4)cc3C(=O)N2C)O1,0.28% (inactive)
4,CCCNC(=O)Nc1ccc2c(c1)C(=O)N(C)[C@H]1CC[C@H](CC(=O)NCC3CCCCC3)O[C@@H]1CO2,2.46% (inactive)
5,COc1cccc(C(NC(C)=O)c2nc(-c3cnc4ccccc4c3)cs2)c1 (centres undefined),-1% (inactive)
6,CCOC(=O)[C@]12CCCC3=C1N(CCC3)C(=O)[C@@H](CC(=O)NCC13CC4CC(CC(C4)C1)C3)C2,0.11% (inactive)
7,CCOC(=O)CNC(=O)CSc1ncccc1-c1nc2ccccc2[nH]1,-0.67% (inactive)
8,O=c1oc2ccccc2cc1-c1cn(-c2ccccc2)c(=S)[nH]1,-16.8% (inactive)
9,O=C(/C=C/c1ccc2c(c1)OCCO2)c1ccc(O)cc1,11.8% (active)
10,Nc1ccc(C(=O)Nc2ccccc2N)cc1,66.9% (active)
11,Cc1ccnc(NC(=O)CCNS(=O)(=O)c2ccc(C)c(C)c2)c1,17.1% (active)
12,Nc1ncnc2c1ncn2[C@@H]1O[C@H](C(=O)N[C@@H](CCc2ccccc2)C(=O)N2CCCN(Cc3cccs3)CC2)[C@@H](O)[C@H]1O,1.83% (inactive)
13,O=C(NCCc1ccco1)c1ccc(OCc2cn3ccccc3n2)cc1,5.95% (inactive)
14,Cc1ccc(C(=O)C2CCN(CC(=O)NCCC(C)C)CC2)cc1,-0.75% (inactive)
15,Cc1csc(NC(=O)CSc2nnc(-c3cccnc3)o2)n1,4.01% (inactive)
16,COC(=O)CCC(=O)N1CCCC(CO)(Cc2ccccc2)C1 (centres undefined),11.1% (active)
17,CC(=O)Nc1ccc(C(=O)CSc2nc3ccc(C)cc3[nH]2)cc1,8.98% (inactive)
18,CSc1ccc(Oc2cccc3c2S(=O)(=O)N([C@H](C)c2ccccc2)C[C@@H](COCc2ccccc2)O3)cc1C,1.48% (inactive)
19,CN(CCO)c1ccc(/C=N/Nc2nncc3ccccc23)cc1,10.7% (active)
20,CCC[C@H]1C(=O)CC[C@@]23CCCN2C(=O)CCC[C@@H]13,1.6% (inactive)
21,O=C(CCc1ccccc1)Nc1ccc(NC(=O)C2CC2)nc1,-1.22% (inactive)
22,Clc1ccc(-n2c(SC/C=C/c3ccccc3)nnc2-c2ccco2)cc1,-0.13% (inactive)
23,Nc1ccccc1-c1nc2ccncc2[nH]1,3.95% (inactive)

row,SMILES,activation
1,Cc1ccsc1C(=O)NCCc1ccco1,8.62% (inactive)
2,Cc1c(C(=O)Nc2ccccc2)sc2nc3n(c(=O)c12)CCCCC3,10.5% (active)
3,COc1cccc(N(C(=O)C2COc3ccccc3O2)C(C(=O)NC2CCCCC2)c2ccc(O)cc2)c1 (centres undefined),0.49% (inactive)
4,CCOc1ccc(OCc2cccc(C(=O)N(CC)CC)c2)cc1,15.3% (active)
5,Cc1cc2nc(-c3ccc(NC(=O)c4cccnc4)cc3)oc2cc1C,10.8% (active)
6,Cc1nn2c3cc(N4CCOCC4)ccc3nc2c2ccccc12,11.4% (active)
7,CCCCNC(=O)C[C@H]1C[C@@]2(C(=O)OC)C(=C[C@H](COCc3ccccc3)O[C@@H]2C)N(Cc2ccc(Cl)cc2Cl)C1=O,0.35% (inactive)
8,COc1ccc(N2CCN(CCNS(=O)(=O)c3ccc(Cl)s3)CC2)cc1,2.51% (inactive)
9,Cc1ccc(SCCC(=O)NCc2ccccn2)cc1,0.65% (inactive)
10,COc1ccc(C(=O)Nc2ccnn2C2CCN(Cc3ccncc3)CC2)cc1,-1.76% (inactive)
11,Cc1ccc(C(=O)NCC(=O)OCC(=O)Nc2cccc(S(=O)(=O)N3CCCC3)c2)cc1C,0.26% (inactive)
12,CCCN1C(=O)c2[nH]nc(-c3ccccc3)c2C1c1ccccc1 (centres undefined),-0.37% (inactive)
13,O=C(NCc1ccco1)C1CCCN(S(=O)(=O)c2ccc(Cl)s2)C1 (centres undefined),2.01% (inactive)
14,CCOc1ccc(C(=O)Nc2ccc(CN3CCOCC3)cc2)cc1Cl,-0.68% (inactive)
15,Clc1ccc2nc(CSc3ccccc3)cn2c1,15.8% (active)
16,CC(C)C(=O)NCc1cc(-c2ccc(Cl)cc2)no1,-0.54% (inactive)
17,COc1ccc(C(=O)OCCN(C)C2CN(Cc3cn(Cc4cccc(C)c4)nn3)S(=O)(=O)C2)cc1OC (centres undefined),0.81% (inactive)
18,O=C(O)Cc1csc(-c2cccc(Oc3ccccc3)c2)n1,2.98% (inactive) and 2.42% (inactive)
19,CCC(=O)Nc1ccc2nn(-c3ccc(F)cc3)nc2c1,12.1% (active)
20,C=CCOc1c2ccc(C(=O)N(CC)c3ccc(OC)cc3)cc2nn1C,-1.06% (inactive)
21,CCOC(=O)N1CCN(C(=O)C[C@@H]2C(=O)N(CCc3ccc(Cl)cc3)C3=CCCC[C@]32C(=O)OCC)CC1,-0.14% (inactive)
22,O=[N+]([O-])c1cc(C(F)(F)F)ccc1NN=C1CCCC1,0.04% (inactive)
23,O=C(OC12CCCN(C1)/C(=C/c1ccccc1)C2)c1ccco1 (centres undefined),-2.49% (inactive)

row,SMILES,activation
1,C/C(=N\NC(=S)NC1CCCCC1)c1ccc(C)o1,3.96% (inactive)
2,COCC(=O)N[C@@H]1C[C@@H]2O[C@@H](CO)CC[C@@H]2O[C@@H]1CCc1ccc(-c2ccccc2)cc1,2.02% (inactive)
3,COc1ccc(Sc2ccc(NC(=O)c3cccc(Cl)c3)cc2C#N)cc1,0.58% (inactive)
4,Cc1ccc(C)c(C(C)NC(=O)C2CCCO2)c1 (centres undefined),-0.46% (inactive)
5,COc1ccc2c(c1)CN1CN(CCc3ccccc3)S(=O)(=O)CC21 (centres undefined),0.93% (inactive)
6,O=C(NS(=O)(=O)c1cccs1)[C@H]1O[C@@H](n2ccc(=O)[nH]c2=O)[C@H](O)[C@@H]1O,1.66% (inactive)
7,Cc1nc2ccc(C(=O)N3CCN(C(=O)C(C)(C)C)CC3)cc2n1C1CCCC1,-0.38% (inactive)
8,c1ccc2c(c1)nnn2-c1ccncc1,0.89% (inactive)
9,COC(=O)C1=C(C)N(Cc2ccccc2C(F)(F)F)C(=NCC2CC2)NC1c1cccc(Cl)c1 (centres undefined),4.82% (inactive)
10,Cc1sc2ncnc(N3CCC(C(=O)NNC(=O)c4ccc(F)cc4)CC3)c2c1C,-1.73% (inactive)
11,Fc1ccccc1OCCSc1nc2ccccc2o1,3.51% (inactive)
12,O=C(NC1CCCC1)C(c1ccccn1)N(C(=O)c1csnn1)C1CCCC1 (centres undefined),-0.77% (inactive)
13,COc1cc(/C=C/C(=O)OCC(=O)NCCCc2ccccc2)ccc1O,-1.55% (inactive)
14,CC(CNC(=O)c1ccc(Br)o1)NC(=O)c1ccc(Br)o1 (centres undefined),-3.41% (inactive)
15,Cc1nc(CNc2ncnc3ccc(-c4ccc5c(c4)OCO5)cc23)cs1,1.56% (inactive)
16,COc1ccc(/C=C2/C(=O)OCc3cc(OC)c(OC)cc32)c(OC)c1,-3.92% (inactive)
17,Cc1cccc(/C(N)=N/OC(=O)c2ccccc2Cl)c1,22.6% (active)
18,O=C(Nc1ccn(Cc2ccccc2)n1)c1n[nH]c([N+](=O)[O-])c1Cl,16.8% (active)
19,O=S(=O)(c1ccc2c(c1)OCCCO2)N1CCN(S(=O)(=O)c2c(F)cccc2F)CC1,3.46% (inactive)
20,CCNC(=S)NCC,-0.86% (inactive)
